Hits are enriched below; roughly 0.71% of the tested compounds scored in any of these assays.
cardiac RTF act: increases calcium sensitivity of human cardiac regulated thin filaments | P19429+P45379 | IANBD-labeled TnC RTF fluorescence at EC20 calcium; 0% EC20 calcium, 100% full calcium | activation, % at 7.2 µM | 340,000 compounds, 0.24% hits;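 active means activation above the mean over all tested compounds plus 3 SD, cut at about 30% in these data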;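 further: rise in fluorescence read as greater calcium sensitivity of cardiac thin filaments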
IDE cell inh: cellular human IDE inhibition; HEK cells, FAbetaB cleavage, fluorescence polarization; inhibition, % at 5.59 µM; 320,000 compounds, 0.41% hits;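 active means percent inhibition above the average of all tested compounds plus 3 SD, set per screening campaign, cut at about 16% in these data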;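 further: IDE supplied by intact live HEK cells; FP after avidin binding of uncleaved biotin substrate so inhibition keeps polarization high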
Target sequence (P14735 whole entry, looked up): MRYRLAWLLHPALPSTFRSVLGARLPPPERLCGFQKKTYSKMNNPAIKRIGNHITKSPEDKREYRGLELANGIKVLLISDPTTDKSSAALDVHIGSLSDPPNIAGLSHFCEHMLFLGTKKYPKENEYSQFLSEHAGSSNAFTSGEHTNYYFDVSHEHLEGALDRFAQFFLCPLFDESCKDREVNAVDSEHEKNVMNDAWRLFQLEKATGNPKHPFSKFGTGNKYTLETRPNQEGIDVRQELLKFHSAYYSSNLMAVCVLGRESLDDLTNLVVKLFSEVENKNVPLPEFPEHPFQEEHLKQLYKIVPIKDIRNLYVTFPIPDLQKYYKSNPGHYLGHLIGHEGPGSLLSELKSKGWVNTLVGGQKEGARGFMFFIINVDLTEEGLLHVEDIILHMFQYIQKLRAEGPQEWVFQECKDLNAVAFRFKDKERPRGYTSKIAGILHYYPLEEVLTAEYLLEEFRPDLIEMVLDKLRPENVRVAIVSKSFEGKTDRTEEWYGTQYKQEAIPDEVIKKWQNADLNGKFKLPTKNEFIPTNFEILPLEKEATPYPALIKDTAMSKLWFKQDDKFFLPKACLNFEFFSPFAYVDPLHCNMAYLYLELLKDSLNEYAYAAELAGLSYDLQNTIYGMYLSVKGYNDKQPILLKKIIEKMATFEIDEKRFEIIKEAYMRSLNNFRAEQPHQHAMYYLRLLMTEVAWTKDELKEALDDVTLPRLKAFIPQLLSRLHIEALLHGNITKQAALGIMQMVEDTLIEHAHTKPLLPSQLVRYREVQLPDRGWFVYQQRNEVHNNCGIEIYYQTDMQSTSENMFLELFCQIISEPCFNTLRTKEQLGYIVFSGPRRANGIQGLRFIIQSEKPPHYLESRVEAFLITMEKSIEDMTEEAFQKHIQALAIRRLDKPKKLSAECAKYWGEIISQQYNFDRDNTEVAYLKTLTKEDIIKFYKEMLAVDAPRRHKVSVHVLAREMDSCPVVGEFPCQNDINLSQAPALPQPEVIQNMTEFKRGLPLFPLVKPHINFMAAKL
Cardiac RTF inh: cardiac RTF calcium desensitization | P19429+P45379 | IANBD-labeled cardiac RTF, Ca2+ fluorescence | inhibition, % at 7.15 µM | 340,000 compounds, 0.12% hits;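 active means inhibition above the mean inhibition of all tested compounds plus 3 SD, cut at about 17% in these data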;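 further: assay run at fixed EC70 calcium of 1.6 mM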
IDE act: activators of human insulin-degrading enzyme in cells; HEK cells, FAbeta-B cleavage, fluorescence polarization; 0% vehicle, 100% cell-free pure enzyme wells; activation, % at 5.96 µM; AID 493087; 340,000 compounds, 0.073% hits; P14735;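 active means activation above the mean of all tested compounds plus 3 SD, set per screening campaign, cut at about 17% in these data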
IDE inh confirm: confirmation of human insulin-degrading enzyme inhibitors in cells. HEK cells, FAbetaB cleavage, fluorescence polarization. 1,200 compounds, 51% hits. shares compounds with IDE cell inh. inhibition, % at 5.59 µM. AID 435028;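 active means mean inhibition across triplicate wells above the cutoff set by the earlier primary insulin-degrading enzyme screen, cut at about 16% in these data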
HEK293 tox: kills HEK cells in IDE inhibitor counter-screen. shares compounds with IDE cell inh. AID 449730. HEK293 cytotoxicity, ATP luminescence. 1,200 compounds, 28% hits. inhibition, % at 5.59 µM; in the data active means inhibition above about 22%
FP fluor counter: counter-screen for IDE inhibitors: fluorescent artifacts | shares compounds with IDE cell inh | FP counterscreen for fluorescent artifacts, IDE probe project | IC50, µM | 30 tested, under 10 active | AID 588718; call rule not given here
Numbers stand for hits; n = inactive; x = no result shown.

SMILES | cardiac RTF act | IDE cell inh | Cardiac RTF inh | IDE act | IDE inh confirm | HEK293 tox | others
O=C(Nc1ccc(F)cc1)OCCOc1ccc(Br)cc1 | n | n | n | n | x | x
CCOc1ccc(-n2c(SCc3ccc(C#N)cc3)nnc2-c2cccnc2)cc1 | n | n | n | n | x | x
O=c1c(O)c(-c2cccs2)oc2ccc(Cl)cc12 | 36 | 70 | n | 24 | 26 | n
Cc1cc2oc(=O)cc(-c3cc4ccccc4o3)c2cc1O | n | n | n | n | x | x
O=C(N/N=C/c1c(O)ccc2ccccc12)c1ccc(CO)nc1 | n | 26.6 | n | n | 38.8 | 73.4
COc1cc(/C=C2\SC(=S)N(NC(=O)c3cccc(O)c3)C2=O)ccc1O | n | x | n | n | x | x
O=C(CCC(=O)c1ccc(Cl)cc1)OCc1nc2ccsc2c(=O)[nH]1 | n | n | n | n | x | x
COc1cc(CN(C)C(C)C(=O)Nc2ccc([N+](=O)[O-])cc2Cl)ccc1OC(F)F (configuration not stated) | n | n | n | n | x | x
COC1=C/C(=C/c2c(N)n3nc(CC(=O)N4CCCC4)sc3nc2=O)C=CC1=O | n | 24 | n | n | 126 | n
COc1ccc(C(=O)/C=C2\Sc3ccccc3N2C)cc1 | x | n | x | x | x | x
O=C(COc1ncnc2scc(-c3ccccc3)c12)NCCN1C(=O)CSC1=O | x | n | x | x | x | x
CCCCCc1cccnc1 | n | n | n | n | x | x
O=C(c1ccccc1)c1ccc(O)cc1O | 157 | 19 | n | n | 40 | n
CCCCOc1ccc(C(=O)Nc2cc(C)c(OCC(=O)N3CCOCC3)c(C)c2)cc1 | n | 39 | n | n | n | 25
CNS(=O)(=O)c1cc(-c2nnc(N3CCOCC3)c3ccccc23)ccc1C | n | n | n | n | x | x
CCc1cccc(NC(=O)CCCCCC2NC(=O)NC2C)c1 (configuration not stated) | n | 22 | n | n | n | n
CCN1/C(=C/c2cc[n+](CCCS(=O)(=O)[O-])c3ccccc23)Sc2ccccc21 | n | 25.8 | n | n | 28.3 | n
COc1cccc(Cl)c1NC(=O)N1CCN(c2cc(C)nc3ccccc23)CC1 | n | 28 | n | n | 22 | 23
Cc1c(-n2cc(C(=O)c3cc(Cl)ccc3O)cc(C#N)c2=O)c(=O)n(-c2ccccc2)n1C | n | 17 | n | n | 25 | n
COc1ccc2[nH]c3c(N4CC(C)OC(C)C4)ncnc3c2c1 (configuration not stated) | x | 17 | x | x | n | n
COc1ccc(C(=O)COC(=O)c2cc(=O)c3ccccc3o2)cc1 | n | n | n | n | x | x
CCc1c(C#N)c(SCc2c(C)noc2C)nc2c1C(=O)CC(C)(C)C2 | n | 18 | n | n | n | 32
COc1ccc(-[n+]2c(C)cc(/C=C3\Sc4ccccc4N3C)cc2C)cc1 | 44 | 72 | n | n | 105 | 111
Cc1ccc(C)c(N2C(=N)S/C(=C\c3ccc(-c4ccccc4C(=O)O)o3)C2=O)c1 | n | 32.3 | n | n | 16.6 | n | FP fluor counter=n
Cc1ccc2nc(NC(=O)CSc3nc4c(c(=O)n3C)SC(C)C4)sc2c1 (configuration not stated) | n | 25 | n | n | n | n
SMILES | cardiac RTF act | IDE cell inh | Cardiac RTF inh | IDE act | IDE inh confirm | HEK293 tox | others
CCOc1cc(CNCc2cccnc2)cc(Br)c1OCC(N)=O | n | n | n | n | x | x
Nc1c(/C=C2/C=CC(=O)C(O)=C2)c(=O)nc2sc(CC(=O)N3CCCCC3)nn12 | n | n | n | n | x | x
Cc1ccc(NC(=O)CSc2nnc(-c3cnccn3)n2C)cc1C | n | n | n | n | x | x
COc1ccc(C(c2c[nH]c3ccccc23)c2c[nH]c3ccccc23)cc1O | n | n | n | n | x | x
Cc1cc(F)c(F)c(C(=O)N2CCC(C)CC2)c1Cl | n | n | n | n | x | x
CN(C)CCNc1ccc(CO)c2sc3ccc(O)cc3c(=O)c12 | n | x | n | n | x | x
CC(=O)N(c1ccc2oc(=O)sc2c1)S(=O)(=O)c1ccccc1 | n | 23 | n | n | n | n
O=C(Nc1ccc2[nH]c(=O)[nH]c2c1)C(F)(F)F | n | n | n | n | x | x
Nc1c(C(=O)Nc2nc3ccccc3s2)sc2nc(-c3cccs3)ccc12 | n | 28.9 | n | n | 37.1 | 81.2
C=CCOc1cccc(/C=N/NC(=O)CN2CCCCC2)c1 | n | n | n | n | x | x
O=C(COC(=O)c1cccnc1Cl)Nc1nc(-c2ccccc2)cs1 | n | 26 | n | n | n | n
Cc1ccc(C(=O)NC(=S)Nn2cnnc2)cc1 | n | n | n | n | x | x
Cc1c(N2C(=O)/C(=C\c3ccc(N(C)C)cc3)N(C)C2=S)c(=O)n(-c2ccccc2)n1C | n | 53 | n | n | 40 | n
O=C(O)c1nn(CCOc2c(Cl)cccc2Cl)c(=O)c2ccccc12 | n | n | n | n | x | x
COCCN1C(=O)/C(=C/c2ccc(N3CCCC3)cc2)SC1=S | 80 | 26 | n | n | 77 | n
CCN(CC)c1ccc(/C=C2\C(=O)c3ccc(C(=O)O)cc3C2=O)cc1 | 74 | 141 | n | n | 26 | n
Cc1cc[n+](C(C)C(=O)c2ccc(-c3ccccc3)cc2)cc1 (configuration not stated) | n | 21 | n | n | n | 77
O=C(COc1ccc([N+](=O)[O-])cc1Cl)NCCN1C(=O)CSC1=O | n | n | n | n | x | x
NNC(=O)/C(=C\c1ccc(Br)cc1)NC(=O)c1cccs1 | n | 17 | n | n | n | n
CC(C)=CCc1cc([C@@H]2COc3c(ccc4c3C=CC(C)(C)O4)C2)c(O)cc1O | n | n | n | n | x | x
Cc1[nH]c2ccccc2c1CCN(Cc1cccnc1)C(=S)NC(C)(C)C | n | n | n | n | x | x
COc1ccc(CNC(=O)CN2CCC(NC(=O)c3ccccc3C)CC2)cc1 | n | n | n | n | x | x
Cn1c(CCN2CCCCC2)nc2cc(NC(=O)NC3CCCCC3)ccc21 | n | n | n | n | x | x
O=C(OCCN1C(=O)c2cccc3c(N4CCOCC4)ccc(c23)C1=O)c1ccccc1Cl | 112 | 113 | n | n | 96 | 50
COc1cc(OC)cc(C(=O)Nc2cccc(NC(=O)c3cc(OC)cc(OC)c3)n2)c1 | n | 17 | n | n | n | n
COc1cc(/C=C2\SC(=S)N(NS(=O)(=O)c3ccc(C)cc3)C2=O)ccc1O | n | 72 | n | n | 161 | n
O=C(NN=C1CCCC1)c1cccc(Br)c1 | n | n | n | n | x | x
